Measured values from the supplement of paper PMC11732987, “Enantioselective OTUD7B fragment discovery through chemoproteomics screening and high-throughput optimisation” (Communications Chemistry, 2025).

Assays:
Assay in all cases: log2 ratio of Biotin-Ahx-Ub-VS probe labelling (fragment/DMSO); higher = less target engagement (more negative = stronger competition), active = hit call of the paper (q ≤ 0.05, log2 ratio ≤ -1)
Settings in all cases: compound concentration: 200 uM; treatment time: 3 h
ALG13 = target: T1, ALG13 (UniProt Q9NP73)
T1 sequence (whole entry): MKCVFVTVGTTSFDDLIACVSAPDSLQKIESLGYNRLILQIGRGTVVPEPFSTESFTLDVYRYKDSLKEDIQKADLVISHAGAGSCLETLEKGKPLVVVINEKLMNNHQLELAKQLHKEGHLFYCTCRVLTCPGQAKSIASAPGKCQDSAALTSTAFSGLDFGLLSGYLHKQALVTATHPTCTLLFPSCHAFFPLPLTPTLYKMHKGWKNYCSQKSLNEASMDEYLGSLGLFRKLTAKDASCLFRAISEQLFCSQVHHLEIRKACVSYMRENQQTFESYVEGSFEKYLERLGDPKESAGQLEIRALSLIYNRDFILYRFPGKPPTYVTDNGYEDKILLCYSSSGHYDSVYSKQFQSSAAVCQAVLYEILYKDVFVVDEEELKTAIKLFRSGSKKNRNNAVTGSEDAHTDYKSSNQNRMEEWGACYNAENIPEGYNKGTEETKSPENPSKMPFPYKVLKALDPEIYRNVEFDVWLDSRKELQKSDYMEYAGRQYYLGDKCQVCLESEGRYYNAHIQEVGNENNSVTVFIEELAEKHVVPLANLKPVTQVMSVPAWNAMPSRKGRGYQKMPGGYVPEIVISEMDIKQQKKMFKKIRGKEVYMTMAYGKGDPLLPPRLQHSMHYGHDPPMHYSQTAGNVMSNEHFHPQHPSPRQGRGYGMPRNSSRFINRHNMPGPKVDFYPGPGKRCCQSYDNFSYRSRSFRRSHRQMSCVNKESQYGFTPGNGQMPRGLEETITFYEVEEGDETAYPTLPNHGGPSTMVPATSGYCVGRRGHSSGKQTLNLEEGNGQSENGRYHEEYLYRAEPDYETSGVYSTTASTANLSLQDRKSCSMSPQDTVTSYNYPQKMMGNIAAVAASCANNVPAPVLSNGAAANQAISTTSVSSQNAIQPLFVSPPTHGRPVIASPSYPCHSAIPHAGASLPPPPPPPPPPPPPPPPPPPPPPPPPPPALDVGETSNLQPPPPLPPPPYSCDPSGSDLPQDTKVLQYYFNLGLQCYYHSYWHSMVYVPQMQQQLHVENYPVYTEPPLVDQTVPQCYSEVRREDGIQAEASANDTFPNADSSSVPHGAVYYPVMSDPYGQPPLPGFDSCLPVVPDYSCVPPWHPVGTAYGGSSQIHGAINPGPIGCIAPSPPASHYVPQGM
In short: (§1)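 Average log2 ratios of fragment over vehicle were obtained by unpaired t-test from global-median-normalised Spectronaut label-free quantities. Proteins with ≥2 unique peptides were included. HEK293T lysate (495 µg per sample) was treated in triplicate with fragment at 200 µM or vehicle for 3 h, then with Biotin-Ahx-Ub-VS at 0.5 µM final for 1 h, and labelled DUBs were NeutrAvidin-enriched and run by diaPASEF LC-MS/MS.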

ATXN3 = ATXN3 (UniProt P54252)
In short: as §1

BAP1 = target: T2, BAP1 (UniProt Q92560)
T2 sequence (whole entry): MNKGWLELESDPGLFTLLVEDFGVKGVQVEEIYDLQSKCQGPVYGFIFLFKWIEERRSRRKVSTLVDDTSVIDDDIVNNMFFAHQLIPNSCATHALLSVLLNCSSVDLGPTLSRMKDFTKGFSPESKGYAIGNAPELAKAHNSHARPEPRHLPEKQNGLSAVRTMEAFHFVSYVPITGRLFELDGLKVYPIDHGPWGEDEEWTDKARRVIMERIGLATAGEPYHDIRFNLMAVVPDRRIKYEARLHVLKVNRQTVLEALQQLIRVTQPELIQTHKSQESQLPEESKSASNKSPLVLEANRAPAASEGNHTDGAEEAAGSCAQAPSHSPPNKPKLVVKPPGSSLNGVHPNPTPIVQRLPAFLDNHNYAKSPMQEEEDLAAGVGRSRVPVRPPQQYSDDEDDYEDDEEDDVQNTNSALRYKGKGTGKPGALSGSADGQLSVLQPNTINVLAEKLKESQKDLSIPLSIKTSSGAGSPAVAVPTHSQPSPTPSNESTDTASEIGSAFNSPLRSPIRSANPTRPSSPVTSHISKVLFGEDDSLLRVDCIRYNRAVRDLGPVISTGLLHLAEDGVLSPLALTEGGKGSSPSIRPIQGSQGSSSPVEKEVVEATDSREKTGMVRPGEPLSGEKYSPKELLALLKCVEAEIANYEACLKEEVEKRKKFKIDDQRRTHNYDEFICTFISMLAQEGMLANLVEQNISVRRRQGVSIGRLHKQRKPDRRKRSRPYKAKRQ
In short: as §1

EIF3F = EIF3F (UniProt O00303)
In short: as §1

EIF3H = EIF3H (UniProt O15372)
In short: as §1

FAM105A = target: T3, FAM105A (UniProt Q9NUU6)
T3 sequence (whole entry): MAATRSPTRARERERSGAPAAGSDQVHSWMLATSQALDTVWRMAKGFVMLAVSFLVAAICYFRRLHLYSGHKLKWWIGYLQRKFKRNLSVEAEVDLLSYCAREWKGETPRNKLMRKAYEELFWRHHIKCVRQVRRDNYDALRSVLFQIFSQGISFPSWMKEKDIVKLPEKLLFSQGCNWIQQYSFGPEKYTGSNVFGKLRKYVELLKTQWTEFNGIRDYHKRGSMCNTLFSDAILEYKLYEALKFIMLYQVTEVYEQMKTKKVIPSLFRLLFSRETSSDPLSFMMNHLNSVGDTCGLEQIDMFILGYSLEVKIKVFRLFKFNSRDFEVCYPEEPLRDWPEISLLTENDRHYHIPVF
In short: as §1

OTUB1 = OTUB1 (UniProt Q96FW1)
In short: as §1

OTUD4 = target: T4, OTUD4 (UniProt Q01804)
T4 sequence (whole entry): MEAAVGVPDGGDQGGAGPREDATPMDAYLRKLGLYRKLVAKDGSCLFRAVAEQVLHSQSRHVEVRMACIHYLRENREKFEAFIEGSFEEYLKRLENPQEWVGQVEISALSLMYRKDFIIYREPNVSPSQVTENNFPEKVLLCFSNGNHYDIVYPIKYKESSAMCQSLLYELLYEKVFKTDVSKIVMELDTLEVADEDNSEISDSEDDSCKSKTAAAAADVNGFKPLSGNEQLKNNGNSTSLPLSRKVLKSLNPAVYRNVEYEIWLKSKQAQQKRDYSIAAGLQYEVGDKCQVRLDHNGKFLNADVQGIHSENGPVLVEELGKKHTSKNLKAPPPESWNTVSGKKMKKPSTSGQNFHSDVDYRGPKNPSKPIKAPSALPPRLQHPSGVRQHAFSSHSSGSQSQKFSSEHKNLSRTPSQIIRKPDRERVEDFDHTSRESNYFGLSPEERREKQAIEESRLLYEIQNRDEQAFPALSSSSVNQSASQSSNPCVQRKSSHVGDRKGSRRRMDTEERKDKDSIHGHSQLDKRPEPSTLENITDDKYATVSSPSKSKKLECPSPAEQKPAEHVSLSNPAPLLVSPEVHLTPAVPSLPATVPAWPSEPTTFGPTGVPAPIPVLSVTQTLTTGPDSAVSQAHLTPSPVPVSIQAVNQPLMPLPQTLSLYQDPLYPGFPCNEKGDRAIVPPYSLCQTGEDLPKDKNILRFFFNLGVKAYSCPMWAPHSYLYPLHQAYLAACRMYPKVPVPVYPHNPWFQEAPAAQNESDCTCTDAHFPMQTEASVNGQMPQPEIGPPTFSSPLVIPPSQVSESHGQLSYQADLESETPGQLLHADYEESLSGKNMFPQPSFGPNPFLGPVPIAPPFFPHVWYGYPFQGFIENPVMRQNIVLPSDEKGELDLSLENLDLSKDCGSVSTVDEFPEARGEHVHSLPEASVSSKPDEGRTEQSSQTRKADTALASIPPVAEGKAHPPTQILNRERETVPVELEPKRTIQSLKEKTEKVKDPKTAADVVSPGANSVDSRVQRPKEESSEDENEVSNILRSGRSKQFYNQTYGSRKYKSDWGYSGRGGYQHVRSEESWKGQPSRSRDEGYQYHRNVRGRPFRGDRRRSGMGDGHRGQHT
In short: as §1

OTUD5 = target: T5, OTUD5 (UniProt Q96G74)
T5 sequence (whole entry): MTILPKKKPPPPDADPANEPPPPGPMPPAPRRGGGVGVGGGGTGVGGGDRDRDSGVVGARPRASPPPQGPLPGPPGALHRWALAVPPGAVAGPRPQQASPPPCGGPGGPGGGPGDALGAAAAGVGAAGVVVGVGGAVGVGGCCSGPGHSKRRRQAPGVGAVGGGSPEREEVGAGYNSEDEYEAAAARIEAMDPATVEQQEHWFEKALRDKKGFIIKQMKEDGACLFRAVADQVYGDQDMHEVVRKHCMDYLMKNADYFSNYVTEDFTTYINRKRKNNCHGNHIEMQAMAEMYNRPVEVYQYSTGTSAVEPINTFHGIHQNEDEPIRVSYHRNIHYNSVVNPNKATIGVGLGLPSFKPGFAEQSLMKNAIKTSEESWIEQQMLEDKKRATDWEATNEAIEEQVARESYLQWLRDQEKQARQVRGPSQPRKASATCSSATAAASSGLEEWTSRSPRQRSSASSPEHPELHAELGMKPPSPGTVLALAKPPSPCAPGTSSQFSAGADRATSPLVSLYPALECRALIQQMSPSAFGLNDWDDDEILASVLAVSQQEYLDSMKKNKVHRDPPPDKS
In short: as §1

Measured: log2 ratio of Biotin-Ahx-Ub-VS probe labelling

Chain of OTUB1 (Q96FW1 whole entry): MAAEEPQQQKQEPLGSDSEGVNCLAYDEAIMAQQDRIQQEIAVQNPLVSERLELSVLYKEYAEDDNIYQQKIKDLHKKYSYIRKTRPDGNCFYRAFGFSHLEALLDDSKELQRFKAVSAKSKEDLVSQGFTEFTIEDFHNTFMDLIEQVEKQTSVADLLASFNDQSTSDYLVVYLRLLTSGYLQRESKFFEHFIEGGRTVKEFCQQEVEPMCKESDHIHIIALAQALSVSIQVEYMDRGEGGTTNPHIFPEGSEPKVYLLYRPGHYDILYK
Chain of EIF3H (O15372 whole entry): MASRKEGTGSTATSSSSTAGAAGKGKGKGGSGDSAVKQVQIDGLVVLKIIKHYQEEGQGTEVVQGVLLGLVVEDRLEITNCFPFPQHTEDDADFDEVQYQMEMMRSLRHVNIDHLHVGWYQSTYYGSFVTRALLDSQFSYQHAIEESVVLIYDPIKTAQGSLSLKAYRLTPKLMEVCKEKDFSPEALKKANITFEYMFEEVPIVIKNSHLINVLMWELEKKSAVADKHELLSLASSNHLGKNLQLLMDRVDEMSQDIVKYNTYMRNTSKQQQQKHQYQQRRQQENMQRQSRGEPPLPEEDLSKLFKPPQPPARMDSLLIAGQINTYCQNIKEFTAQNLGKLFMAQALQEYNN
Chain of ATXN3 (P54252 whole entry): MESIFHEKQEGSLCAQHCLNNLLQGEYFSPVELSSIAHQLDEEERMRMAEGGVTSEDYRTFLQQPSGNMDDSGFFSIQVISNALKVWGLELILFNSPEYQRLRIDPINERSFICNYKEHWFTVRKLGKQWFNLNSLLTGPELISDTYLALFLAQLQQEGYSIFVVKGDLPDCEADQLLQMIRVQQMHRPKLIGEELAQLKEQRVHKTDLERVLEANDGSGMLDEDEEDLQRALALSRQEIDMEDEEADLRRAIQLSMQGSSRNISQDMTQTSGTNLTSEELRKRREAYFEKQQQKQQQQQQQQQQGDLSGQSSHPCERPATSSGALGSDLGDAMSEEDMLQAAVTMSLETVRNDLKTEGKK
Chain of EIF3F (O00303 whole entry): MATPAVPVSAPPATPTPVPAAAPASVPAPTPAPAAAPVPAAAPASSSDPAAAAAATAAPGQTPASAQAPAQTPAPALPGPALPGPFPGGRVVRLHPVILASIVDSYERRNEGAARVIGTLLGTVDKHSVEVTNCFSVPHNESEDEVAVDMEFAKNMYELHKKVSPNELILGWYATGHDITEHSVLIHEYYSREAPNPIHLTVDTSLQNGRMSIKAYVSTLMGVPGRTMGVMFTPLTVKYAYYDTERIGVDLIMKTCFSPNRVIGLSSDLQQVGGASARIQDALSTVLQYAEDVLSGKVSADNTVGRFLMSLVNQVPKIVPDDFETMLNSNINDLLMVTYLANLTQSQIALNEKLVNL

O=C(CCl)N1CCN(C(=O)N2CCCCC2)CC1
active: ALG13 -1.37 | ATXN3 -1.81 | BAP1 -1.46 | OTUD5 -1.13
inactive: EIF3F -0.507 | EIF3H 0.266 | FAM105A -0.215 | OTUB1 -0.524 | OTUD4 -0.638
